Our source for the fluorescence intensity values is PubChem BioAssay AID624483 (NMMLSC, 2012).

The campaign covered roughly 360,000 compounds. About 11,000 (3.1%) were called active. Not shown: some 2% with an inconclusive outcome. Rule as the data show it: active = fluorescence intensity above about 16000; inconclusive = no clear call, values can overlap the other calls; inactive = below that. Shown is part of a subset that was picked to be rich in actives.

The nature of this assay: counter-screen for toxin protease inhibitors: compound fluorescence, primary screen, artefact control for toxin protease inhibitor project, biochemical, multiplex microsphere, HTS (AID 624483). To be noted: compound autofluorescence counterscreen, microsphere flow cytometry; active compounds read high. (In general: A counterscreen serves to expose hits that act by an unwanted route or on another target.)
On to `O=C(NCCCN1CCCCC1)C1CC(=O)N(CCc2ccccc2)C1` (stereo not drawn), for which the fluorescence intensity is 5320 (inactive). Turning to `CC(C)Oc1cc(F)ccc1-c1cc(C(=O)Nc2ccc(F)cc2)[nH]n1`, the fluorescence intensity was 2820 (inactive). Consider `OC(c1nnc(-c2ccccc2)o1)c1cccs1` (stereo not drawn), for which the fluorescence intensity was 4160 (inactive). For the compound `CC12CCC(=O)C=C1CCC1C2C(O)CC2(C)C1CCC2(O)C(O)CO` (stereo not drawn), the fluorescence intensity is 5610 (inactive). The same measure for `COC(=O)c1ccccc1Sc1c(/C=N/OCc2ccc(Cl)cc2)c(C(F)(F)F)nn1C`: 2910 (inactive); for `Cc1ccc(-c2csc3nnc(SCC(=O)NCc4ccco4)n23)cc1`: 16800 (active). The figure for `Cc1nccn1-c1ccc(NC(=O)[C@H]2O[C@@H](n3cnc4c(N)ncnc43)[C@H](O)[C@@H]2O)cc1` is 5940 (inactive). The figure for `COc1cc(NC(=O)C2CC(c3ccccc3O)=NO2)c(OC)cc1Cl` (stereo not drawn) is 3150 (inactive).

On to `COc1ccc(CNC2CCCCC2)cc1`, for which the fluorescence intensity was 22800 (active).

For the compound `Cc1occc1C(=O)Nc1nnc(C2CCCCC2)s1`, the fluorescence intensity is 22300 (active). The same measure for `CCC(=O)N1CCCC1(C)C(=O)Nc1ccc2c(c1)CCN2C(C)=O` (stereo not drawn): 4080 (inactive); for `c1cnn(-c2cc(N3CCOCC3)ncn2)c1`: 17000 (active).

With `CC1(C(=O)Nc2cccc3c2CCCC3)CCN1C(=O)C1(c2ccccc2)CC1` (stereo not drawn), the fluorescence intensity was 3760 (inactive). In the case of `CCn1c(CN2C(=O)CSc3ccccc32)n[nH]c1=S`, the fluorescence intensity is 6470 (inactive). The figure for `CCc1ccccc1NC(=O)CN1CCN(C(=O)c2cc(C3CC3)nn2-c2ccccc2)CC1` is 3950 (inactive); for `COC(=O)[C@]12CCCCC=C1N(CCC1=CCCCC1)C(=O)[C@H](CC(=O)N1CCSCC1)C2` it is 5780 (inactive). The figure for `CCOC(=O)N1CCN(c2c(NCCCN3CCCC(C)C3)c(=O)c2=O)CC1` (stereo not drawn) is 4370 (inactive); for `O=C(NCc1cccnc1)c1cc(C2CCCN(C(=O)C3CCCCC3)C2)on1` (stereo not drawn) it is 3680 (inactive); for `Cn1c(=O)[nH]c(=O)c2c1nc(Br)n2CCCCSc1nc2ccccc2o1` it is 24200 (active). For `CCn1c(SCC(=O)c2ccc(Cl)s2)nnc1-c1cccs1`, the fluorescence intensity is 3490 (inactive). The figure for `Cc1cccc(N2CCN(c3ccc(C(N)=O)cc3[N+](=O)[O-])CC2)c1C` is 4080 (inactive). For `CC(C)(C)C(=O)N(Cc1ccccc1)c1ccccn1`, the fluorescence intensity is 4430 (inactive).

As to `Cc1nc([N+](=O)[O-])cn1CC(=O)Nc1ccc(Cl)cc1`, the fluorescence intensity was 3080 (inactive). As for `CC1CCC(NC(=O)c2ccc(N3CCCC3=O)cc2)CC1` (stereo not drawn), the fluorescence intensity is 21800 (active). The same measure for `CC(C)CCOc1ccc(C(=O)Nc2cc(S(=O)(=O)N3CCOCC3)ccc2N2CCOCC2)cc1`: 3010 (inactive). The same measure for `CCCC1=Nc2cc(C(=O)NCc3ccco3)ccc2Sc2ccccc21`: 7310 (inactive); for `CC(C)Oc1cc(F)ccc1-c1cc(C(=O)Nc2cccc(Cl)c2)[nH]n1`: 3940 (inactive); for `Cc1ccc(S(=O)(=O)NCc2nc3ccccc3c(=O)n2N)cc1`: 23000 (active). The figure for `COc1ccc(C(N)c2csc(NC(=O)Nc3cccc(C(F)(F)F)c3)n2)cc1` (stereo not drawn) is 3490 (inactive); for `COc1ccc(CNc2nc(NCc3ccc(OC)cc3)c3ncn(C4CCCC4)c3n2)cc1` it is 4490 (inactive); for `CC1(C)C2CCC1(CS(=O)(=O)NCCc1c[nH]c3ccccc13)C(=O)C2` (stereo not drawn) it is 3440 (inactive). As to `Cc1noc(C)c1S(=O)(=O)N(C)C[C@H]1OCCCC[C@@H](C)Oc2ccc(NC(=O)CCCN(C)C)cc2C(=O)N([C@H](C)CO)C[C@@H]1C`, the fluorescence intensity was 3820 (inactive).

For the compound `COc1ccc(OCCCCN2CCC(C)CC2)cc1`, the fluorescence intensity is 3010 (inactive). As for `O=C(Nc1cccc(OCC(=O)N2CCOCC2)c1)C1CCCCC1`, the fluorescence intensity is 23600 (active).

For the compound `CC1(C(=O)Nc2ccc3c(c2)OCCO3)CCN1C(=O)Cc1cc(F)ccc1F` (stereo not drawn), the fluorescence intensity was 3870 (inactive). Turning to `CCOC(=O)NNc1cc(C(F)(F)F)ccn1`, the fluorescence intensity is 3590 (inactive).

For the compound `O=C(/C=C/[C@H]1O[C@@H](n2cnc3c(NC(=O)c4ccccc4)ncnc32)[C@H](O)[C@@H]1O)NCc1ccccc1`, the fluorescence intensity was 6020 (inactive). For `O=C(Nc1ccc(Cl)cc1)c1csc([C@H]2C[C@H](O)[C@@H](CO)O2)n1`, the fluorescence intensity is 2790 (inactive). The figure for `CCN(C(=O)CN1CCN(Cc2ccccc2)CC1)c1c(N)n(Cc2ccccc2)c(=O)[nH]c1=O` is 3390 (inactive).

Consider `CCOC(=O)c1c(CN(C)C)n(-c2ccccc2)c2cc(Br)c(O)cc12`, for which the fluorescence intensity was 5060 (inactive).

Take `CCOC(=O)C1=C(COC(=O)[C@H](C)NS(=O)(=O)c2ccccc2F)NC(=O)NC1C` (stereo partly drawn): the fluorescence intensity was 3650 (inactive).

Consider `COc1ccc(OC)c(C(=O)c2coc3ccc(O)c(CN4CCOCC4)c23)c1`, for which the fluorescence intensity was 22400 (active).

Turning to `CCOC(=O)C1C(=O)C=C(c2ccc(OC)cc2)CC1c1ccco1` (stereo not drawn), the fluorescence intensity was 2300 (inactive). For the compound `CC1=CC(=NNS(=O)(=O)c2ccc([N+](=O)[O-])cc2)CC(C)(C)C1`, the fluorescence intensity is 3700 (inactive).

For `CCN1C(=O)[C@H]2[C@@H](c3ccc(C(F)(F)F)cc3)N[C@]3(CCCN(Cc4ccc(Br)cc4)C3=O)[C@H]2C1=O`, the fluorescence intensity was 3620 (inactive). As to `COCCNC(=O)C1(C)CCCN(Cc2cccc(F)c2)C1` (stereo not drawn), the fluorescence intensity is 2750 (inactive). With `CCOC(=O)C1=C(c2ccccc2)NC(=O)NC1c1cc(OCC)c(O)c([N+](=O)[O-])c1` (stereo not drawn), the fluorescence intensity was 3560 (inactive). The figure for `COc1ccc(CCn2c(O)c(C=NC3CC3)c(=O)[nH]c2=O)cc1OC` is 3180 (inactive); for `Cc1ccc(Nc2c(F)c(F)c(F)c(F)c2C(=O)O)c(C)c1` it is 3820 (inactive). Regarding `Nc1cc(N)nc(SCc2ccc(Cl)cc2)n1`, the fluorescence intensity was 4250 (inactive). The same measure for `CC(C)NS(=O)(=O)c1ccc(OCC(=O)Nc2ccc3c(c2)OCCO3)cc1`: 4280 (inactive).

As for `Cn1c(CN2CCOCC2)nc2cc(NC(=O)c3ccc(Cl)cc3)ccc21`, the fluorescence intensity is 4450 (inactive). For `CC(C)(C)c1nnc(N/N=C/c2ccc(O)cc2)n(N)c1=O`, the fluorescence intensity is 9530 (inactive). The figure for `Cc1ccn2c(=O)nc(SCC(=O)NCc3ccc(F)cc3)nc2c1` is 16300 (active); for `COc1ccc(/C=N/n2nnnc2N)cc1OC` it is 4170 (inactive). The figure for `O=C(Nc1ccc(N2CCOCC2)cc1)c1cccc(S(=O)(=O)N2CCOCC2)c1` is 2540 (inactive). For the compound `O=C(O)c1cc(S(=O)(=O)NC2CCCc3ccccc32)ccc1O` (stereo not drawn), the fluorescence intensity is 3070 (inactive). `COc1ccc(N2C(=O)c3ccccc3NC2c2ccc(OC)c(CN3CCOCC3)c2)cc1` (stereo not drawn): the fluorescence intensity was 4330 (inactive).
